In PubChem BioAssay (NCI) one finds growth data, which are given here for 14 molecules.

The panel holds about 83,000 compounds, 20% with a hit somewhere; the sample as a whole holds those more often.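 48-hour exposure, single concentration, 96-well plates; percent growth endpoint where 0 means no net growth. Active: below 10.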 The source made the active and inactive calls.

The test system of the assay is ACHN renal. Briefly: NCI-60 one-dose screen, 48 h (100 = growth as untreated, 0 = no growth, -100 = all killed). Particulars: 10 µM unless noted.
For the molecule `CC(=O)OC[C@H]1OC(Sc2sc(C(=O)c3ccc(C)cc3)c(N)c2-c2nc3ccccc3s2)[C@H](OC(C)=O)[C@@H](OC(C)=O)[C@@H]1OC(C)=O` (some centres undefined), the growth was 23.1% (inactive).
`COC1=C(C)C(=O)c2c(c(CCCl)c3n2CCC3O)C1=O` (centres undefined): the growth is -3.06% (active).
For `Oc1ccc(C#CCOc2ccccc2)cc1CNCCN(Cc1ccccn1)Cc1ccccn1` the value was 9.66% (active); for `CCc1nnc(NC(=O)c2nnn(-c3ccccc3)c2-c2ccco2)s1`, 94.5% (inactive); for `CNc1nc2c(s1)C(c1cccc(F)c1)CC(=O)N2` (centres undefined), 88.4% (inactive).
Consider `CC(=O)O.CN1[CH-]N(Cc2ccc(C#N)cc2)c2ccccc21.[Ag+]`, for which the growth is 106% (inactive).
For the molecule `O=C(Nc1ccc(F)cc1F)c1cc(F)ccc1O`, the growth was 7.4% (active).
Take `CCc1ccc(Oc2c(-c3ccc(OCc4ccc(Cl)cc4)cc3O)nn(C)c2C(F)(F)F)cc1`: the growth is 5.42% (active).
For `CCC(=O)Nc1ccc(-c2nc(-c3cccc(OC)c3)c(-c3ccnc(Br)c3)[nH]2)cc1` the value was 60.3% (inactive).
For `CC/C=C\C[C@@H](O)C/C=C1/C(=O)C=C[C@H]1C/C=C\CCCC(=O)OC` the value was 26.8% (inactive); for `CC(=O)CC(c1ccccc1)c1c(C)[nH]c2ccccc12` (centres undefined), 92.8% (inactive).
As to `Cc1nc2cnc(N)c(C#Cc3cncc(C(=O)Nc4ccc(CN5CCN(C)CC5)c(C(F)(F)F)c4)c3)c2nc1C`, the growth is 0.0511% (active).
`COc1ccc(-c2nc(NCCO)[nH]c(=O)c2C#N)cc1`: the growth is 96.5% (inactive).
As to `COc1ccn2c(C(C)=O)cc(C(=O)c3ccc4c(c3)Sc3ccccc3N4)c2c1`, the growth was 20.7% (inactive).
